Records with an inconclusive call do not appear. Active and inactive are the calls of the source. The calls were made as follows, unless noted: active = hit-call score of the fitted dose curve at least 0.9, where 1 is the maximum; inactive = score below 0.9.

Test [1] can be described thus: ATG_TCF_b_cat_CIS: Attagene CIS-FACTORIAL HepG2 Assay for human T-Cell-Factor with beta-catenin (TCF/b-cat) (AID 2282965). Conditions: HepG2 TCF/beta-catenin cis-reporter transcription, actives raise or lower the signal. Summed up: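 HepG2 cells transiently transfected with cis-promoter-driven multiplexed reporter units; reporter mRNA measured 24 h after dosing by RT-PCR, FAM labelling, HpaI digestion and capillary electrophoresis. Bidirectional fitting relative to DMSO baseline.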

A short description of test [2]: ATG_TAL_CIS: Attagene CIS-FACTORIAL HepG2 Assay for human TAL Basal Promoter (AID 2282966).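 Also: background control endpoint measuring basal TAL promoter reporter mRNA not a specific factor.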 Conditions: HepG2 Attagene cis-factorial TAL promoter reporter; actives raise or lower the signal. The gist of the method:
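Fluorescence of labelled reporter cDNA fragments, resolved by capillary electrophoresis, gave the readout. Human HepG2 liver cells carried transiently transfected cis-element reporter units and were treated for 24 hours; activity was fitted bidirectionally against DMSO.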

Test [3] in a line: ATG_TGFb_CIS: Attagene CIS-FACTORIAL HepG2 Assay for human Transforming Growth Factor (TGF) (AID 2282967). Conditions: HepG2 Attagene CIS TGFb reporter, mRNA transcription; actives raise or lower the signal. The gist of the method: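 Endogenous TGFB1-linked transcription factor activity read as reporter mRNA via RT-PCR and capillary electrophoresis, 24 h after dosing transiently transfected HepG2 cells. Gain or loss of signal fitted relative to DMSO.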

Test [4] in a line: ATG_VDRE_CIS: Attagene CIS-FACTORIAL HepG2 Assay for human Vitamin D Receptor Element (VDRE) (AID 2282968). Conditions: HepG2 VDRE cis-reporter transcription, actives raise or lower the signal. Summed up:
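Cell-based multiplexed reporter format in human liver HepG2 cells, 24 h post-dose. Fluorescence from capillary electrophoresis of reporter cDNA gives the signal, with DMSO as negative control and baseline.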

Test [5] deals with Estrogen receptor (Homo sapiens) (UniProt P03372). Nature of the test: ATG_ERa_TRANS: Attagene TRANS-FACTORIAL HepG2 Assay for human Estrogen Receptor alpha (ERa) (AID 2282970; active = hit-call score of the fitted dose curve at least 0.9, where 1 is the maximum). The note with it: HepG2 Attagene TRANS ERa GAL4 reporter, mRNA. Summed up:
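Human liver HepG2, transient transfection of multiple GAL4-UAS reporter units; TRANS format (exogenous NR-Gal4 chimera). 24 h dosing. Readout: reporter mRNA, RT-PCR, 6-FAM primer extension, HpaI digest, capillary electrophoresis. Positive direction vs DMSO.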

Test [6] addresses Steroid hormone receptor ERR1 (Homo sapiens) (UniProt P11474). The test is described as follows: ATG_ERRa_TRANS: Attagene TRANS-FACTORIAL HepG2 Assay for human Estrogen-Related Receptor alpha (ERRa) (AID 2282971; active = hit-call score of the fitted dose curve at least 0.9, where 1 is the maximum). The note with it: HepG2 Attagene TRANS reporter, ERRa transactivation. The gist of the method: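 Reporter transcript induction was quantified by RT-PCR and capillary electrophoresis of FAM-labelled, HpaI-cut products after 24 h treatment of HepG2 cells carrying transiently transfected GAL4-UAS reporter units and an exogenous ERRa-Gal4 fusion; activity scored as increase over DMSO.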

The target of test [7] is X-box-binding protein 1 (Homo sapiens) (UniProt P17861). Nature of the test: ATG_Xbp1_CIS: Attagene CIS-FACTORIAL HepG2 Assay for human X-box Binding Protein 1 (XBP1) (AID 2282972). Conditions: HepG2 XBP1 cis-element reporter, Attagene multiplex; actives raise or lower the signal. The gist of the method: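 HepG2 cells transiently transfected with multiple cis-element reporter units report endogenous TF activity; 24 h exposure, then reporter mRNA measured by RT-PCR, 6-FAM labelling, HpaI digestion and capillary electrophoresis. Bidirectional fitting versus DMSO.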

Test [8] is described as follows: ATG_M_19_TRANS: Attagene TRANS-FACTORIAL HepG2 Assay for M19 Transcription Factor (Internal Marker) (AID 2282974; active = hit-call score of the fitted dose curve at least 0.9, where 1 is the maximum). Conditions: HepG2 Attagene TRANS-FACTORIAL M19 internal marker reporter. Summed up: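 Fluorescence of 6-FAM-labelled reporter cDNA fragments, separated by capillary electrophoresis, served as the readout. These derived from HepG2 cells carrying transfected GAL4-UAS reporter units after 24 h dosing, with DMSO as negative control.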

The target of test [9] is Nuclear receptor subfamily 1 group I member 3 (Homo sapiens) (UniProt Q14994). Nature of the test: ATG_CAR_TRANS: Attagene TRANS-FACTORIAL HepG2 Assay for human Constitutive Androstane Receptor (CAR) (AID 2282969; active = hit-call score of the fitted dose curve at least 0.9, where 1 is the maximum;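 also: activators raise reporter mRNA above DMSO so AC50 marks induction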). Conditions: HepG2 Attagene TRANS-FACTORIAL CAR reporter. The gist of the method:
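HepG2 cells transiently transfected with GAL4-UAS reporter units; TRANS format reads activity of exogenous chimeric NR-Gal4 protein. After 24 h dosing, reporter mRNA quantified by RT-PCR, 6-FAM labelling and capillary electrophoresis; gain of signal fitted against DMSO.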

In test [10] the target is Androgen receptor (Homo sapiens) (UniProt P10275). The test is described as follows: ATG_AR_TRANS: Attagene TRANS-FACTORIAL HepG2 Assay for human Androgen Receptor (AR) (AID 2282973; active = hit-call score of the fitted dose curve at least 0.9, where 1 is the maximum). Conditions: HepG2 Attagene TRANS-FACTORIAL AR reporter transcription. As for the experimental part: ATG_TRANS is a cell-based, multiplexed-readout assay that uses HepG2, a human liver cell line, with measurements taken at 24 hours after chemical dosing in a 24-well plate.ATG_AR_TRANS is one of 30 assay component(s) measured or calculated from the ATG_TRANS assay. It is designed to make measurements of mRNA induction, a form of inducible reporter, as detected with fluorescence intensity signals by Reverse transcription polymerase chain reaction (RT-PCR) and Capillary electrophoresis technology.Data from the assay component ATG_AR_TRANS was analyzed into 1 assay endpoint. This assay endpoint, ATG_AR_TRANS, was analyzed in the positive analysis fitting direction relative to DMSO as the negative control and baseline of activity. Using a type of inducible reporter, measures of mRNA for gain-of-signal activity can be used to understand the reporter gene at the transcription factor-level as they relate to the gene AR. Furthermore, this assay endpoint can be referred to as a primary readout, because this assay has produced multiple assay endpoints where this one serves a reporter gene function. To generalize the intended target to other relatable targets, this assay endpoint is annotated to the nuclear receptor intended target family, where the subfamily is steroidal.
Human liver HepG2 cells are transiently transfected with multiple reporter transcription units (MRTUs) in 6-well plates using FuGene 6 reagent (Roche; 3 ml FuGene/1 mg DNA). The MRTU constructs are regulated by a cis-regulating element (promoter). […] A major difference between the CIS and TRANS system is that in CIS activities of endogenous TFs are measured, whereas the TRANS assay evaluates changes in activities of exogenous, chimeric NR-Gal4 proteins. […] At the end of 24 hour incubation, total RNA was isolated using TriZol reagent (Invitrogen). The isolated RNA is then reverse-transcribed using oligo(dT) primer and Mo-MLV reverse transcriptase (Invitrogen) with DNAse I (Ambion) treatment for 30 min. The one-tenth of the produced cDNA was amplified by PCR using Taq DNA polymerase (Invitrogen) and two reporter sequence-specific primers. The PCR products were fluorescently labeled by primer extension with 6-arboxyfluorescein (6-FAM) 5'-labeled reporter sequence-specific primer (2 min at 95 C, 20 s at 68 C and 10 min at 72 C) and these products were digested with 5U of HpaI (New England Biolabs) for 2h at 37 C. The fragments were purified using Qiaquick PCR columns (Qiagen), analyzed on an ABI 3130xL genetic analyzer (Applied Biosystems) with peak positions identified by using a set of X-rhodamine (ROX)-labeled MapMarker1000 molecular weight standards (BioVentures). The raw capillary electrophoresis data was processed using Attagraph software (Attagene).

Chain of Nuclear receptor subfamily 1 group I member 3 (Homo sapiens) (Q14994 whole entry, looked up, the tested form may be a part): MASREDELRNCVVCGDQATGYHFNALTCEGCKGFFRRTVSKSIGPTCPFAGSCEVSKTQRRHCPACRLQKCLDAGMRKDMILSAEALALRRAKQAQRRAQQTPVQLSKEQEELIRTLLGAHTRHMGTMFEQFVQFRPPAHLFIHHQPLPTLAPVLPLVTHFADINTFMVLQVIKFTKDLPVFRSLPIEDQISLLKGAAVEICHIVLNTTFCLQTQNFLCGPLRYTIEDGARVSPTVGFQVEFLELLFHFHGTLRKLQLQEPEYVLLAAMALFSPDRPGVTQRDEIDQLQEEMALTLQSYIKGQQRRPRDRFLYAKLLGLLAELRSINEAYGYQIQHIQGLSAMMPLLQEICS
Chain of Estrogen receptor (Homo sapiens) (P03372 whole entry, looked up, the tested form may be a part): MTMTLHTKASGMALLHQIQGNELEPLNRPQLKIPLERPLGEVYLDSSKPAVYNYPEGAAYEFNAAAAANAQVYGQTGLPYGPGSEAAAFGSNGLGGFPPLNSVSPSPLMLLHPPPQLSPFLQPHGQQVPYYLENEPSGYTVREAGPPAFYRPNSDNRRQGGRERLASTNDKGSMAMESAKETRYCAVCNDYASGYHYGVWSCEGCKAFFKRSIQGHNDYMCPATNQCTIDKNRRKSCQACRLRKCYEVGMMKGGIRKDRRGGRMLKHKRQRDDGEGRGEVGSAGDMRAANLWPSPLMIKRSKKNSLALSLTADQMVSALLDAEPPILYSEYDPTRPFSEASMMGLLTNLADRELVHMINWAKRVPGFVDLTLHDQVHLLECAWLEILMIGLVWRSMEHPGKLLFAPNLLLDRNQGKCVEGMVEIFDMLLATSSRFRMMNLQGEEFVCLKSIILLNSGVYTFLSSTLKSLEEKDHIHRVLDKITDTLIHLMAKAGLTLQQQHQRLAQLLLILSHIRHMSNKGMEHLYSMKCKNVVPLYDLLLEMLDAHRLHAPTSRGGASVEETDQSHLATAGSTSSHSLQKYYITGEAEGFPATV
Chain of Steroid hormone receptor ERR1 (Homo sapiens) (P11474 whole entry, looked up, the tested form may be a part): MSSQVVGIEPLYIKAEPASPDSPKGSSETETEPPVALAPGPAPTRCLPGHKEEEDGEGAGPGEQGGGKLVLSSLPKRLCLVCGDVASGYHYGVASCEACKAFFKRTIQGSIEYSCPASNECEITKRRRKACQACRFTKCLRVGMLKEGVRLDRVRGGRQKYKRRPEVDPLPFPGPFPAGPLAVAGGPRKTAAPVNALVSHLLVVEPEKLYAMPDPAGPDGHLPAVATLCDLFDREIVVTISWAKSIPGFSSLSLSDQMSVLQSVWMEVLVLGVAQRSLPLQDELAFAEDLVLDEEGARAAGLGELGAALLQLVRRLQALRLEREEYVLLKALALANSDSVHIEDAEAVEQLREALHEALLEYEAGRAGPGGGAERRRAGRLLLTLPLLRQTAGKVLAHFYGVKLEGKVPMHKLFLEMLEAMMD
Chain of X-box-binding protein 1 (Homo sapiens) (P17861 whole entry, looked up): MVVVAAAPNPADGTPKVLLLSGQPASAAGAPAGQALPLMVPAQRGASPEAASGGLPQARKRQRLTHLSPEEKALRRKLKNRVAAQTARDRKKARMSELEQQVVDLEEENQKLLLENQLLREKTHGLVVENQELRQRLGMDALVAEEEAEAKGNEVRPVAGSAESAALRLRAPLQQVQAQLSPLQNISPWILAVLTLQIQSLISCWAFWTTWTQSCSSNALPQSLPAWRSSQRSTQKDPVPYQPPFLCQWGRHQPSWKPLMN
Chain of Androgen receptor (Homo sapiens) (P10275 whole entry, looked up): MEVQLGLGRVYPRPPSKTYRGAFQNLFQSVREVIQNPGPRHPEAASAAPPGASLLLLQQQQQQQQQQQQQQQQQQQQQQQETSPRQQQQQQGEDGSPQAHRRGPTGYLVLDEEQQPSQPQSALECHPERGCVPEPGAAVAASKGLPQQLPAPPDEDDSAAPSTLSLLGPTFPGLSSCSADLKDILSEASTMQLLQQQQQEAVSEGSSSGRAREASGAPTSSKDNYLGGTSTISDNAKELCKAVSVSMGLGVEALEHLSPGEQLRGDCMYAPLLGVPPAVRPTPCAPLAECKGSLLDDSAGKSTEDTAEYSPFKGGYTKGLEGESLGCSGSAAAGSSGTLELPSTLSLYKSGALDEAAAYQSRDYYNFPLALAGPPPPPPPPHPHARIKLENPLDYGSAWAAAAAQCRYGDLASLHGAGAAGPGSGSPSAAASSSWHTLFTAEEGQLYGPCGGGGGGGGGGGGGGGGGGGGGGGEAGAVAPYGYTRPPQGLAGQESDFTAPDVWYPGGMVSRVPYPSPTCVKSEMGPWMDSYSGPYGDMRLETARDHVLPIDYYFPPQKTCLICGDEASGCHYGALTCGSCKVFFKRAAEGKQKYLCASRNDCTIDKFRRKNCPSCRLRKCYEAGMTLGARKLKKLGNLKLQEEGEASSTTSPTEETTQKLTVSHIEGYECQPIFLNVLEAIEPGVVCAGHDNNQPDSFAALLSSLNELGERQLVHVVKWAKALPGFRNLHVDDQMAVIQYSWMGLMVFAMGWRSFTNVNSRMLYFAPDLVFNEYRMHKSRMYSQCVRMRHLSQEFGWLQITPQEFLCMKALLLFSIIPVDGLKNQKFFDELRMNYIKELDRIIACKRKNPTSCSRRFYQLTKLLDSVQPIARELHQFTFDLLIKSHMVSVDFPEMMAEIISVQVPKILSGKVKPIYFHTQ

For the compound `CCNC(=O)NC(=O)C(C#N)=NOC`, the result in [1], in [2], in [3], in test [4], in test [5] and in test [6] was inactive. Further, the outcome in test [7] and in test [8] was inactive.

As to `CNC(=O)N(C)c1nnc(C(C)(C)C)s1`, the call in [1], in [2], in [3], in test [4], in test [5] and in test [7] was inactive.

As usually defined, the AC50 is the midpoint of the concentration-response curve, whichever way the signal moves. Take `CCOc1cc(C(C)(C)C)ccc1C1COC(c2c(F)cccc2F)=N1` (stereo unspecified): the compound was called inactive in [1], in test [2], in [3], in test [5], in test [6] and in test [7]. Also, the compound was classed as inactive in test [8]. Also, the AC50 in test [4] is 1.36 µM (active).

Turning to `CCOc1nc(C(Cl)(Cl)Cl)ns1`, the result in test [1], in test [2], in [3], in [4], in test [5] and in test [6] was inactive. Moreover, the outcome in test [7] and in [8] was inactive.

For the compound `CCNP(=S)(OC)O/C(C)=C/C(=O)OC(C)C` (stereo unspecified), the call in test [1], in test [2], in [3] and in test [7] was inactive. In addition, the AC50 in [4] is 13.8 µM (active); in test [5] it was 31.9 µM (active).

On to `COC(=O)NC(=S)Nc1ccccc1NC(=S)NC(=O)OC`, for which the result in test [1], in [2], in test [3], in test [5] and in test [7] was inactive. Moreover, the AC50 in test [4] is 50 µM (active).

For the compound `CC(C)Oc1cccc(NC(=O)c2ccccc2C(F)(F)F)c1`, the result in test [1], in test [2], in test [3], in test [5], in test [6] and in test [7] was inactive. Moreover, the compound was classed as inactive in [8]. Moreover, in test [4], the half-maximal activity concentration (AC50) was 17.6 µM (active).

As to `Cn1c(-c2ccccc2)cc(-c2ccccc2)[n+]1C`, the outcome in [1], in test [2], in test [3], in test [4], in test [5] and in test [6] was inactive. Also, the compound was classed as inactive in test [7] and in test [8].

With `O=P(O)(O)CCCl`, the compound was classed as inactive in [1], in test [2], in test [3], in test [4], in test [5] and in test [7].

For `O=C(O)c1c(Cl)ccc2cc(Cl)cnc12`, the compound was classed as inactive in test [1], in [2], in [3], in test [4], in test [9] and in [5]. Further, the call in test [7] and in test [8] was inactive.

For `Nc1c(Cl)c(F)nc(OCC(=O)O)c1Cl`, the outcome in test [1], in [2], in test [3], in test [4], in test [5] and in [6] was inactive. For the same compound, the result in test [7] and in test [10] was inactive.

Turning to `COCC(=O)N(c1c(C)cccc1C)C(C)C(=O)OC` (stereo unspecified), the outcome in test [1], in [2], in test [3], in test [4], in [5] and in test [6] was inactive. Besides, the result in [7] and in test [8] was inactive.

Regarding `CC(C)C1(C)N=C(c2ncccc2C(=O)O)NC1=O` (stereo unspecified), the compound was classed as inactive in test [1], in [2], in [3], in test [4], in test [9] and in test [5]. Further, the call in test [7] and in test [8] was inactive.

Consider `COC(=O)N(C(=O)N1CO[C@@]2(C(=O)OC)Cc3cc(Cl)ccc3C2=N1)c1ccc(OC(F)(F)F)cc1`, for which the outcome in test [1], in test [2], in [3], in test [5], in test [6] and in test [7] was inactive. For the same compound, the call in test [8] was inactive. In [4], the AC50 was 2.98 µM (active).

For the compound `CC(C)(C)C(=O)C(Oc1ccc(Cl)cc1)n1cncn1` (stereo unspecified), the call in [1], in test [2], in test [3], in test [9], in test [7] and in [8] was inactive. The results for the AC50 in test [4] and in test [5] were 34.4 µM (active) and 18.5 µM (active), respectively.

As to `OC(c1ccc(Cl)cc1)(c1ccc(Cl)cc1)C(Cl)(Cl)Cl`, the result in test [1], in test [2], in test [3], in [4], in [5] and in test [6] was inactive. The call in [7] was inactive.

Consider `CC(C)N1C(=O)c2ccccc2NS1(=O)=O`, for which the compound was called inactive in test [1], in test [2], in [3], in test [5], in test [6] and in test [7]. Also, the AC50 in test [4] was 14.9 µM (active).

The record behind these values is PubChem BioAssay (EPA / NIEHS).
